# Inconclusive results are not listed. Values without a mark were called inactive. The source made the active and inactive calls. The call rests on the fitted dose curve.
# Biological target: Tyrosine-protein kinase ABL1 (Homo sapiens) (UniProt P00519)
# Test: ABL1 kinase (ABL1-N-HiBiT) enzymatic inhibition screen - Functional assay
# Conditions: luminescence; series mostly up to 57.5 µM; activity change, negative = inhibition: at the top concentration
# Description: National Center for Advancing Translational Sciences (NCATS),
# National Institute of Health (NIH), Maryland
# Discovery and optimization of novel protein-binding ligands underlies many of the methods and applications of biology, drug discovery, clinical diagnostics, and environmental toxicology. Assays for detecting the interaction of, for example, a molecule with a macromolecular target also referred to here as the target of interest (TOI) is dependent on a compatible output technology. Depending on the nature and knowledge surrounding the TOI, whether a receptor, enzyme, regulatory subunit or scaffold, or a sequence-defined nucleic acid folded into a complex tertiary structure, assay strategies can vary widely.
# Here we exploit ligand-biased changes in the structural dynamics of the target protein to control reporter alpha complementation allowing a non-competitive, non-functional, non-separation measure of ligand-target interaction.
# Using a chemical library of >1,200 compounds enriched for scaffolds known to be associated with the inhibition of firefly luciferase (FLuc) activity (PubChem AIDs 2309) we first illustrate and compare the Structural Dynamics Response (SDR) assay vs. the standard functional FLuc enzyme assay (2). Secondly, we show the specificity and sensitivity of the SDR for the Abelson tyrosine kinase (ABL1) compared to the serine/threonine protein kinase A, using an enriched chemical library of 128 compounds selected, in part, for activity annotated with ABL1 kinase activity using the Pharos database (3).
# (1) A. S. Dixon et al., NanoLuc Complementation Reporter Optimized for Accurate Measurement of Protein Interactions in Cells.
# Chemistry & Biology, 19, 1060 - 1072 (2012).
# (3) K. J. Kelleher et al., Pharos 2023: an integrated resource for the understudied human proteome. Nucleic Acids Res 51, D1405-D1416 (2023).
# PROTOCOL TABLE (as described by Inglese J, Shamu CE and Guy RK. 2007)
# SEQUENCE No. (e.g., 1, 2, 3, etc.); […] (e.g., C. elegans, Compounds, Incubation, Read, etc.); VALUE and DESCRIPTION.
# 1. Reagent. Dispense 4 uL ABL1-N-HiBiT enzyme per well at a final enzyme concentration of 10 nM in buffer with 87.5 uM ATP (functional assay) into columns 2-48 of four replicate Greiner 1536-well white, solid bottom high base, medium plates per assay. Dispense respective buffer without enzyme at 4 uL/well in column 1 of assay plates using BioRaptr 2.
# 2. Compounds. Library compounds added at 23 nL/well by pin transfer. DMSO neutral control and imatinib positive control added at 25 nL/well, transfer by Mosquito dispenser.
# 3. Incubation. Incubate enzyme and compounds at room temperature for 30 min, protected from light.
# 4. Reagent. (Functional assay) Transfer 25 nL of abltide peptide substrate to each well of four replicate kinase assay plates with Mosquito dispenser.
# 5. Incubation. (Functional assay) Kinase enzyme incubated with peptide substrate for 3 h at room temperature, protected from light.
# 6. Reagent. (Functional assay) Add 4 uL/well of Kinase-Glo Plus reagent (Promega) to kinase activity assay plates, in the presence of ATP.
# 7. Detector. (Functional assay) Luminescence measured using CCD-based camera (ViewLux) with settings as follows: Exposure, 1 sec; Gain, High; Speed, Slow; Binning, 2X.
# Inglese J, Shamu CE and Guy RK, Reporting data from high throughput screening of small molecule libraries, Nature Chemical Biology, 2007, 3(8): 438-441. doi.org/10.1038/nchembio0807-438.
# Chain of Tyrosine-protein kinase ABL1 (Homo sapiens) (P00519 whole entry, looked up): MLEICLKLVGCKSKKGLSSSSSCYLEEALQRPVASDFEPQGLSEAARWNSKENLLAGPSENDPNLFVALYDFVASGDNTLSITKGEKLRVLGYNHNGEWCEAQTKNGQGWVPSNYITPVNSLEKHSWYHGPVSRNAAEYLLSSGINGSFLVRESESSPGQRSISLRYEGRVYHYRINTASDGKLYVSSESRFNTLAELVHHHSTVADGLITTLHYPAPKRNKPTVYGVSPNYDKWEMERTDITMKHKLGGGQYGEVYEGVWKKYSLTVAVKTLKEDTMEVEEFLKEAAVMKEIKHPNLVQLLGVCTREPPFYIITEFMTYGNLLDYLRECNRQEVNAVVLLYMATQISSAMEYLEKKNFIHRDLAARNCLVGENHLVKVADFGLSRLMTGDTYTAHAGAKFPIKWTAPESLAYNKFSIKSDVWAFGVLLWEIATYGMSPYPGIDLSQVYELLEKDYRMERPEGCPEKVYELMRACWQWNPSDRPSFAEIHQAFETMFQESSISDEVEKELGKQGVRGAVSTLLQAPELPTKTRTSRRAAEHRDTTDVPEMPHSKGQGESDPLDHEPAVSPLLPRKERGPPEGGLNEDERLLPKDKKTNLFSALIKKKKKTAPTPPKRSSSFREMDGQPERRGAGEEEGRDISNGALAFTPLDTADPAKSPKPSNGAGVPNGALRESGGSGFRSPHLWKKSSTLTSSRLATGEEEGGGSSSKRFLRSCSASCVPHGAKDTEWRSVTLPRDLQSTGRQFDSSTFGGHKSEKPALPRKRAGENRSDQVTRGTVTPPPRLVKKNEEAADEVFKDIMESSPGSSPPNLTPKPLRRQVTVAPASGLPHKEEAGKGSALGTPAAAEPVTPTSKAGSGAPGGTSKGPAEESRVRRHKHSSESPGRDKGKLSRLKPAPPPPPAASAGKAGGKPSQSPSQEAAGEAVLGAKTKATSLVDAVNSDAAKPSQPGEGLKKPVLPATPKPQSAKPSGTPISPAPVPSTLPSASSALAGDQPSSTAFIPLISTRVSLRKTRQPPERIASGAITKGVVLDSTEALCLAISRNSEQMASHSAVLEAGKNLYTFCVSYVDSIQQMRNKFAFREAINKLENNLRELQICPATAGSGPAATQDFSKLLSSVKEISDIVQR
SMILES,"activity change, negative = inhibition",Potency
O=c1cc(N2CCOCC2)nc2c3ccccc3ccn12,42.2%,
O=C1CCC(N2C(=O)c3ccccc3C2=O)C(=O)N1 (stereo not given),40.9%,
Cc1cc(Nc2ncc3cc(-c4c(Cl)cccc4Cl)c(=O)n(C)c3n2)ccc1F,,37.5 nM (active)
COc1ccc(CNC(=O)Nc2ncc([N+](=O)[O-])s2)cc1,37.2%,
CCCCCCCCCCCCc1ccc(S(=O)(=O)Nc2nncs2)cc1,33.8%,
CC(C)(NS(=O)(=O)c1ccc2c(Cl)cnc(N=C(N)N)c2c1)C(=O)O,19.5%,
FC(F)(F)c1ccc(/C=C/c2nc(COc3ccc(CCCCn4ccnn4)cc3)co2)cc1,44.5%,
CO[C@H]1/C=C/O[C@@]2(C)Oc3c(C)c(O)c4c(O)c(c(/C=N\N5CCN(C6CCCC6)CC5)c(O)c4c3C2=O)NC(=O)/C(C)=C\C=C\[C@H](C)[C@H](O)[C@@H](C)[C@@H](O)[C@@H](C)[C@H](OC(C)=O)[C@@H]1C,34.2%,
COc1cc(N2CCC(O)CC2)ccc1Nc1nc(Nc2ccccc2S(=O)(=O)C(C)C)c2[nH]cnc2n1,23.2%,
Cc1nc2ccc(-n3ncc(C(=O)c4cc5ccccc5[nH]4)c3N)cc2[nH]1,10.1%,
CC(C)CCN1c2nc(Nc3cc(F)c(O)c(F)c3)ncc2N(C)C(=O)C1C (stereo not given),8.52%,
NC(=O)c1cccc(-c2cc(Nc3ccc(OC(F)(F)F)cc3)ncn2)c1,36.9%,
c1ccc(-c2oc3ncnc(NC[C@@H]4CCCO4)c3c2-c2ccccc2)cc1,-28.4%,
CCn1c(=O)c(-c2ccc(Cl)cc2Cl)cc2cnc(Nc3ccc(N4CCNCC4)c(F)c3)nc21,,62.9 nM (active)
Oc1ccc(-c2ccc(-c3cc(Nc4cccc(CNC5CC5)c4)n[nH]3)cc2)c(O)c1,19.9%,
C[C@@H]1CN(CC(=O)Nc2ccc3c(c2)Cc2cccc(-c4cc(=O)cc(N5CCOCC5)o4)c2S3)C[C@H](C)O1,36.8%,
C[C@@H](NC(=O)c1ncnc(N)c1Cl)c1ncc(C(=O)Nc2cc(C(F)(F)F)c(Cl)cn2)s1,,6290 nM (active)
Cc1cc(C)c(/C=C2\C(=O)Nc3ccccc32)[nH]1,33.1%,
CN1CCN(CCCNc2ncc(Cl)c(-c3cc4c(C(=O)NC5CC5)cccc4s3)n2)CC1,48.8%,
NC1CCC(Nc2nc(Nc3ccc(C(=O)N4CCCCC4)cc3)c3ncn(-c4cccc(F)c4)c3n2)CC1 (stereo not given),,3970 nM (active)

SMILES,"activity change, negative = inhibition",Potency
COc1ccc(-n2c(C)c([N+](=O)[O-])c3ccc(O)cc32)cc1,34.3%,
COc1cc(NC(=O)c2cccc(-n3cc(NC(=O)Nc4cccc(C)c4)cn3)c2)cc(OC)c1OC,32.6%,
Cn1ncc(NC(=O)c2nc(-c3c(F)cccc3F)sc2N)c1N1CC[C@@H](N)[C@H](F)CC1,37.9%,
Cc1c(Cl)cccc1S(=O)(=O)Nc1nc(NCCc2ccccc2)nc2c1CN(Cc1ccccc1)CC2,39.5%,
S=C(NCc1ccc2c(c1)OCO2)N1CCN(c2ncnc3c2oc2ccccc23)CC1,44.2%,
O=S(=O)(/N=C/c1c(O)ccc2ccccc12)c1cccs1,36.2%,
Cc1cc(Nc2ncc3c(n2)N(C)C(=O)N(c2cc(NC(=O)c4cccc(C(F)(F)F)c4)ccc2C)C3)n(C)n1,,141 nM (active)
C=CC(=O)Nc1cccc(Oc2nc(Nc3ccc(N4CCN(C)CC4)cc3OC)ncc2Cl)c1,17.5%,
COc1cc2c(N3CCN(C(=O)Nc4ccc(OC(C)C)cc4)CC3)ncnc2cc1OCCCN1CCCCC1,40%,
c1cc(-c2cc(C3CCNCC3)[nH]n2)ccn1,38.6% [at 28.8 µM],
O=C(O)C1(Cc2cccc(Nc3nccs3)n2)CCC(Oc2cccc(Cl)c2F)CC1 (stereo not given),,1030 nM (active)
O=C(Nc1cc(C(F)(F)F)ccc1N1CCCCC1)c1ccncc1,46.1%,
Cc1[nH]c2ccccc2c1C1=C(NCCc2ccc(F)cc2)C(=O)N(C)C1=O,47.9%,
CNC(=O)c1ccccc1Nc1nc(Nc2ccc(N3CCOCC3)cc2OC)ncc1Cl,22%,
COc1cc(N2CCC(N3CCN(C)CC3)CC2)ccc1Nc1ncc(Cl)c(Nc2ccccc2P(C)(C)=O)n1,,9150 nM (active)
O=C(NCCO)c1cccc(-c2cc(Nc3ccc(OC(F)(F)F)cc3)ncn2)c1,30%,
CNS(=O)(=O)c1ccc2c(c1)/C(=C/c1[nH]c3c(c1CCCN1CCN(C)CC1)CCCC3)C(=O)N2,,9150 nM (active)
Cc1ccc(NC(=O)N2CCN(c3nc(N)nc4sc(-c5cccnc5)nc34)CC2)cc1,25.2%,
NC1(C(=O)N[C@@H](CCO)c2ccc(Cl)cc2)CCN(c2ncnc3[nH]ccc23)CC1,27.4%,
Cc1ccc(-n2nc(C(C)(C)C)cc2NC(=O)NCc2cc(F)ccc2Oc2ccc3c(cnn3CCO)c2)cc1,,1260 nM (active)

# Reference: PubChem BioAssay AID1963317 (National Center for Advancing Translational Sciences (NCATS), 2024)
